Assay outcomes deposited in PubChem by several laboratories.
Anthrax LF inh2: blocks Bacillus anthracis lethal factor protease; multiplex microsphere protease cleavage assay, LF; AID 588501; inhibition, % at 10 µM; 360,000 tested, 0.12% active; further: plate controls were buffer without enzyme for full effect and enzyme alone for no effect
BoNT-A LC inh2: blocks Botulinum neurotoxin A light chain protease | multiplex microsphere protease substrate cleavage, flow cytometry | inhibition, % at 10 µM | 360,000 tested, 0.17% active | AID 588499; further: plate controls were buffer without enzyme for full effect and enzyme alone for no effect
BoNT F protease: blocks Botulinum neurotoxin F light chain protease; Multiplex microsphere protease cleavage assay, flow cytometry; inhibition, % at 10 µM; 360,000 tested, 0.22% active; AID 588497; in the data active means inhibition above about 35%, passing the limit was not always enough; inconclusive means no clear call, values can overlap the other calls; further: plate controls were buffer without enzyme for full effect and enzyme alone for no effect
Autofluor counter: compound fluorescence in toxin protease inhibitor counterscreen. compound autofluorescence counterscreen, microsphere flow cytometry; hits give high values. fluorescence intensity (concentration not given with the values). 360,000 tested, 3.1% active; in the data active means fluorescence intensity above about 16000; inconclusive means no clear call, values can overlap the other calls
MazEF act: activators of E. coli MazEF toxin-antitoxin RNase; P0AE70; FAM/BHQ RNA-DNA oligo cleavage fluorescence, 5 h; activation, % at 20 µM; 350,000 tested, 0.32% active; AID 504720; in the data active means activation above about 50%
Target sequence (P0AE70 whole entry, looked up): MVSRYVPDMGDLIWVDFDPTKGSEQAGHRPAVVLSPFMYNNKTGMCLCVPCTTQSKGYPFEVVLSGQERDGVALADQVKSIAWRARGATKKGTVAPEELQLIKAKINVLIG
* = called active by the depositor; u = inconclusive; x = not tested or not shown. Hits are enriched below; roughly 3.7% of the tested compounds scored in any of these assays. Unless noted, no stated cut-off is given here; in the data, active means inhibition above about 30%; inconclusive means no clear call, values can overlap the other calls; inactive means below that.

SMILES | Anthrax LF inh2 | BoNT-A LC inh2 | BoNT F protease | Autofluor counter | MazEF act
COC(=O)c1ccc(Cn2nnc3c(=O)[nH]c(C4CCCN(S(=O)(=O)c5cccc(Cl)c5)C4)nc32)cc1 (stereo not given) | 0 | 1 | -3 | 5230 | 1
CCNc1nc(NCC)nc(Nn2cnnc2)n1 | 1 | 0 | 0 | 20282* | -5
O=[N+]([O-])c1ccc(Sc2cccc[n+]2[O-])c2nonc12 | -18 | 5 | 13 | 4845 | 104*
O=C(NNC(=S)Nc1ccccc1)c1ccco1 | -3 | u | -2 | 22369* | -6
Cc1ccccc1-n1ccnc1SCC(=O)Nc1cccc(S(=O)(=O)NC2=NCCC2)c1 | -5 | 0 | 2 | 3706 | -1
CCOc1ccc(NC(=O)CN2CCN(CC(=O)Nc3ccc(Cl)c(C(F)(F)F)c3)CC2)cc1 | -4 | -9 | -12 | 26476* | 1
Cc1ccc2nc(C)/c(=N\O)c(C)nc2c1 | -1 | -2 | -5 | 16928* | 4
COc1ccc(CNCC(O)(c2ccc(Cl)cc2)c2ccc(Cl)cc2)cc1 | -6 | -2 | -16 | 21174* | -1
COc1cccc(-c2nn3c(-c4ccccn4)nnc3s2)c1 | -7 | u | 3 | 19346* | -2
CCCc1nc2cc(C)c(Br)c(C)n2c1Cc1ccsc1 | 2 | 1 | -7 | 6214 | x
CC(=O)c1cccc(NC(=O)c2cc(=O)[nH]c3ccc(S(=O)(=O)N4CCOCC4)cc23)c1 | -3 | 0 | 0 | 3685 | 5
CCCCNC(=O)C1(C)CCN1C(=O)c1oc2ccccc2c1C (stereo not given) | 6 | 0 | -6 | 3843 | x
O=S1(=O)CC2(N3CCOCC3)CCCCC21 (stereo not given) | -2 | 2 | 1 | 19624* | 3
CC(OC(=O)CN(C)S(=O)(=O)c1ccc(Cl)cc1)C(=O)Nc1ncc(Cl)cc1Cl (stereo not given) | -1 | 0 | -2 | 23244* | 3
Cc1cc(C)n(-c2nc(N(c3ccccc3)c3ccccc3)nc(-n3nc(C)cc3C)n2)n1 | -2 | -7 | -5 | 17611* | -15
O=C(O)C=C1CCN(c2ncc(C(F)(F)F)cc2Cl)CC1 | -9 | -1 | 2 | 6834 | 10
COC(=O)c1ccc(NC(=O)c2ccccc2N(C)S(C)(=O)=O)cc1 | -14 | 0 | 4 | 4104 | 5
COc1cccc(-c2nc(CS(=O)(=O)CC(=O)NCCc3cc(OC)ccc3OC)c(C)o2)c1 | -1 | 1 | 1 | 4428 | -5
O=C(CCc1ccccc1)NNC(=S)NC(=O)c1ccc(Cl)cc1 | x | x | x | x | 1
O=S(=O)(c1ccc2c(c1)OCCO2)N1CCC(c2nc3ccccc3[nH]2)CC1 | 0 | 3 | 3 | 22441* | 1
O=C(CCCC(=O)Nc1ccccc1Br)N/N=C/c1c(F)cccc1Cl | -4 | -1 | -3 | 4672 | 1
O=C(N/N=C/c1ccc(Cl)cc1Cl)Nc1ccccc1 | -13 | 6 | 9 | 20342* | 25
COc1cc(-c2cc(NC=O)c3ncc(-c4ccc(C(C)=O)cc4)n3c2)ccc1O | -3 | 0 | -13 | 3095 | x
CCc1[nH]nc(C(=O)NC2CCCc3c2cnn3-c2cc(C)cc(C)c2)c1C (stereo not given) | 0 | 1 | 2 | 5505 | 3
Cc1ccc(C(=O)N2CCCC(N3CCN(c4ccccc4C)CC3)C2)c(=O)[nH]1 (stereo not given) | 2 | 1 | 1 | 4863 | 1
SMILES | Anthrax LF inh2 | BoNT-A LC inh2 | BoNT F protease | Autofluor counter | MazEF act
Cc1ccc(C(=O)C2CCN(CC(=O)NC3CCCC3)CC2)cc1 | 5 | 2 | -4 | 3160 | 1
O=S1(=O)CCN(C2CCCC2)CC1 | -6 | -1 | -5 | 4076 | 6
O=C(Cc1ccccc1)NCC(=O)N1CCCC1 | 4 | -3 | -14 | 3273 | 4
O=C(CNCc1ccncc1)Nc1cc(S(=O)(=O)N2CCCCC2)ccc1Cl | 1 | 10 | 5 | 20589* | 4
COc1cc(C(=O)NNC(=O)c2n[nH]c3ccccc23)cc(OC)c1OC | -4 | -1 | 0 | 4239 | 7
Cn1c(=O)c2[nH]c(-c3cccnc3)nc2n(C)c1=O | -2 | 1 | 0 | 21912* | 6
Nc1ccccc1C(=O)NNc1ncc(C(F)(F)F)cc1Cl | -1 | u | -4 | 22928* | -16
c1ccc2c(CSc3nnc(-c4ccncc4)o3)cccc2c1 | 2 | -1 | -1 | 23894* | 6
Cn1c(SCc2ccc(C#N)cc2)nnc1-c1ccccc1 | 4 | 0 | -7 | 3144 | 0
Cn1cc(C(=O)N2CCC3(CC2)OCCO3)c2c3ccccc3n(C)c2c1=O | -4 | -1 | -1 | 23087* | -3
NCCc1nnc(SCc2ccccc2Cl)o1 | u | 8 | 45* | 3185 | -23
COc1ccc(CCNC(=O)CC2Nc3cc(C)c(C)cc3NC2=O)cc1OC (stereo not given) | -4 | 1 | 9 | 9323 | 7
CC(C)NC(=O)c1ccc2c(c1)N(CC(=O)NC1CCCCC1)C(=O)C(C)(C)O2 | -1 | 0 | -4 | 5955 | 4
O=C1NC(Cc2ccccc2)c2nc3cc(F)ccc3c(=O)n2-c2ncccc21 (stereo not given) | 2 | -1 | -5 | 3586 | 8
O=C(CNC(=O)Cc1ccccc1)NCC(=O)OCc1ccc(C(=O)c2ccccc2)cc1 | -7 | -1 | -3 | 16310* | -1
COc1ccc(C2=NN(C(=O)c3ccccc3)C(c3ccc(OC)c(OC)c3)C2)c(OC(C)=O)c1 (stereo not given) | 4 | 2 | 13 | 3855 | x
O=C(c1ccc(N2CCCCC2)c([N+](=O)[O-])c1)N1CCOCC1 | -3 | 0 | 1 | 16276* | 3
COC(=O)[C@H](CC(C)C)NC(=O)NC1CCCCC1C (stereo not given in full) | -17 | 4 | 6 | 17745* | -4
Cc1ccc2nc(C3CCN(CC(=O)Nc4ccc5c(c4)OCCO5)CC3)[nH]c2c1 | -1 | 0 | -4 | 23511* | 5
Cc1ccc(NS(=O)(=O)c2cccc(C(=O)O)c2)c(C)c1 | 3 | 1 | 0 | 7495 | -3
COc1ccc(CN(C)CCCn2cnc3c(OC)ncnc32)cc1OC | 2 | 0 | -1 | 3349 | 0
CC1CCN(C2CCN(S(=O)(=O)c3ccc(F)cc3)CC2)CC1 | -3 | 3 | 8 | 9245 | 9
CC(C)(C)C1(c2ccccc2)NC(=O)N(CC(=O)N2CCOCC2)C1=O (stereo not given) | -3 | u | 2 | 19617* | 1
CC(C)CN(C(=O)CCNC(=O)c1ccc(Cl)cc1)c1c(N)n(CC(C)C)c(=O)[nH]c1=O | -10 | -1 | 3 | 4154 | -2
N=c1c(S(=O)(=O)c2ccc(Cl)cc2)cc2c(=O)n3ccccc3nc2n1CCN1CCOCC1 | 6 | 5 | 6 | 21495* | 14
